Bioassay records (PubChem)
IMPase cell inh: qHTS Assay for Identifying the Cell-Membrane Permeable IMPase Inhibitors; CHO-M1 cells, IP1 accumulation, HTRF TR-FRET ratio; Inositol monophosphatase 1 (Rattus norvegicus), P97697; AID 901, 2007; inhibition (IP1 accumulation), % at 46.1 µM; 120,000 tested, under 10 active; active = well fitted curve in the direction sought with a large enough effect in the signal ratio, not every such curve was filed as active; inconclusive = small, poorly fitted or top-dose-only effect, or a change in a side signal; inactive = no such curve, though single readings can be large or run the other way; the % refers to the signal ratio;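 also: cells stimulated with carbachol in lithium chloride buffer; higher means more IMPase inhibition seen as more IP1 and lower FRET ratio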
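In this qHTS, compounds (final up to 46 uM) act on CHO-M1 cells that are then activated through the M1 receptor with carbachol, in pH 7.4 buffer containing 50 mM LiCl, for 30 min. IP1 accumulation is quantified by the IP-One immunoassay.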
IMPase Li inh: qHTS Assay for Identifying the Cell-Membrane Permeable IMPase Inhibitors: Potentiation with Lithium; CHO-M1 cells, IP1 TR-FRET (IP-One), carbachol + lithium; 0.35% of 210,000 active; Potency, µM (top dose mostly 59.4 µM), most hits filed as inhibitors; active = well fitted curve in the direction sought with a large enough effect; inconclusive = small, poorly fitted or top-dose-only effect, or another doubt; inactive = no such curve, though single readings can be large; an effect the other way counts as inactive or inconclusive;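 also: IP1 builds up when IMPase is blocked and the TR-FRET signal falls; nearly all actives have a fitted effect of over 50% in size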
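CHO cells stably expressing M1 receptor (2000/well, cultured 16–30 h) treated 30 min at 37C with compound plus low lithium. Cytosolic IP1 by TR-FRET (665/620 ratio and 620 channel) after 10 min lysis; AC50 by Hill fit.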
HPGD block: qHTS Assay for Inhibitors of HPGD (15-Hydroxyprostaglandin Dehydrogenase); 15-hydroxyprostaglandin dehydrogenase [NAD(+)] (Homo sapiens), P15428; purified HPGD, NADH fluorescence kinetic, PGE2 substrate; Potency, µM, most hits filed as inhibitors; 4.3% of 150,000 active; AID 894, 2007
Target sequence (P15428 whole entry, looked up): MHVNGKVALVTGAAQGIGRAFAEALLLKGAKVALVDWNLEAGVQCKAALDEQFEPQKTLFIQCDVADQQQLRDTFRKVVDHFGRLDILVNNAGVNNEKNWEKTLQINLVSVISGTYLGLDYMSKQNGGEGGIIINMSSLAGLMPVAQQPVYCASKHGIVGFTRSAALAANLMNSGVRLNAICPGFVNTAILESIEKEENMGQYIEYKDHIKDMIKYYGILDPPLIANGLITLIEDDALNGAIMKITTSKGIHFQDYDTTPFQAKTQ
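NADH formation kinetics: reaction with 30 uM PGE2 and 1 mM NAD+ (final), 20 nM enzyme, Tris-HCl pH 8 with Tween 20, after 15 min compound preincubation at room temperature. Fluorescence change, last versus first of five reads.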
PNC assembly inh: High Content Assay for Compounds that inhibit the Assembly of the Perinucleolar Compartment; activity change (PNC), negative = inhibition, % at 10 µM; PC3M PTB-GFP, PNC prevalence imaging, 16 h; hits give low values; 3.1% of 140,000 active; AID 2417, 2010;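 active = readout at or below -70, meaning at least 70% loss of cells showing the perinucleolar compartment, a nuclear body marking cancer cells; inconclusive = readout between -30 and a set limit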
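PC3M cells stably expressing PTB-GFP, 750–1000 cells/well, treated 16 h at 37 °C with compound (23 nl of library stock), in duplicate. After paraformaldehyde fixation and Hoechst stain, imaged at 20x; PNC prevalence scored by image analysis.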
ALDH1A1 block: qHTS Assay for Inhibitors of Aldehyde Dehydrogenase 1 (ALDH1A1); Aldehyde dehydrogenase 1A1 (Homo sapiens), P00352; Purified ALDH1A1, NADH fluorescence, propionaldehyde substrate; Potency, µM (titrated, usually from 75.3 µM), hits mostly inhibitors; 7.3% of 220,000 active; AID 1030, 2008
Target sequence (P00352 whole entry, looked up): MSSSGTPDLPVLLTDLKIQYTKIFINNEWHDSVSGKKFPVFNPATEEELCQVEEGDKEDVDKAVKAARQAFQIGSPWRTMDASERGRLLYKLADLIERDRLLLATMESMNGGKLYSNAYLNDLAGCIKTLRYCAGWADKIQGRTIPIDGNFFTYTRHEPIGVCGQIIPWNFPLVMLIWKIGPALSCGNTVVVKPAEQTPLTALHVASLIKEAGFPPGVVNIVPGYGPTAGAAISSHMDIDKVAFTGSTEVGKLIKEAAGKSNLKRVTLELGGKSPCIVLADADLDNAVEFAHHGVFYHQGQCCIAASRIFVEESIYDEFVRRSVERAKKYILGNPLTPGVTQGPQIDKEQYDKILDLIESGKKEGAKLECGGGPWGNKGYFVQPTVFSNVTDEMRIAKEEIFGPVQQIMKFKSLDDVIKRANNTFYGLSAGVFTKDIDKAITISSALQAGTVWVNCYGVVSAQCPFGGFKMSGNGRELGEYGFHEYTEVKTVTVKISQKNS
ALOX12 inhib: qHTS Assay for Inhibitors of 12-hLO (12-human lipoxygenase). Potency, µM (doses to about 57.1 µM), actives largely listed as inhibitors. 0.12% of 150,000 active. purified 12-hLO, xylenol orange hydroperoxide absorbance; active = well fitted curve in the direction sought with a large enough effect; inconclusive = small, poorly fitted or top-dose-only effect, or another doubt; inactive = no such curve, though single readings can be large; an effect the other way counts as inactive or inconclusive; also: nearly all actives have a fitted effect of over 55% in size
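150 nM 12hLO, 25 mM Hepes pH 7.0 + 0.01% Triton X-100; cpd preinc 15 min RT; 40 uM arachidonic acid, 30 min RT; Fe-XO 30 min; A573/A405 ratio as read-out.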
Hits are given with their value; ! = not confirmed by another sample; [ ] = dose if it differs, or a comment. This is a sample that favours compounds with a hit; in the whole collection about 11% have one here. Unless noted, calls follow the shape of the dose curve; as a rule, active = well fitted inhibition curve with a large enough effect (not every such curve was filed as active); inconclusive = small, poorly fitted or top-dose-only effect, or another doubt; inactive = no such curve, though single readings can be large or run the other way.

Results for Cc1ccc(/C=C2\C(=O)NC(=O)N(CCc3ccc(F)cc3)C2=O)s1 ?
IMPase Li inh: inactive; ALDH1A1 block: 1.58µM

What do the screens show for `CN1CCN(c2ccc(/C=C3\C(=O)NC(=S)N(c4cccc(Br)c4)C3=O)o2)CC1`?
IMPase Li inh: inactive; HPGD block: inactive; PNC assembly inh: inconclusive; ALDH1A1 block: inconclusive; ALOX12 inhib: inactive

Results for CCCCNC(=O)/C(C#N)=c1\s/c(=C\c2ccccc2OC(F)F)c(=O)n1CCCOC ?
IMPase cell inh: inactive; IMPase Li inh: inconclusive; HPGD block: inactive; PNC assembly inh: inactive; ALDH1A1 block: inconclusive; ALOX12 inhib: inactive

What do the screens show for `Cc1cccc(N2C(=O)/C(=C/c3ccc(CN(CCC#N)S(C)(=O)=O)o3)C(=O)NC2=S)c1`?
IMPase cell inh: inactive; IMPase Li inh: inactive; HPGD block: 22.4µM; PNC assembly inh: inactive; ALDH1A1 block: 20µM; ALOX12 inhib: inconclusive

Results for CC/C=C\C/C=C\C/C=C\C/C=C\C/C=C\CCCC(=O)NC(C)C(=O)O (centres undefined) ?
IMPase Li inh: inactive; HPGD block: inactive; ALDH1A1 block: inactive; ALOX12 inhib: inactive

What do the screens show for `CC(=O)C1C2c3ccccc3OC1(C)N=c1s/c(=C/c3cn(C)nc3C)c(=O)n12` (centres undefined)?
IMPase cell inh: inactive; IMPase Li inh: inactive; HPGD block: 28.2µM; PNC assembly inh: inconclusive; ALDH1A1 block: 10µM; ALOX12 inhib: inactive

Results for COC(=O)C12CC3=CCC4C(=O)N(c5ccccc5)C(=O)C4C3Cc3ccccc3[C@@H]1CNC2=O (some centres undefined) ?
IMPase Li inh: inactive; HPGD block: inactive; ALDH1A1 block: inactive

How did CC[C@H](CO)NC(=O)[C@H]1C=C2c3cccc4[nH]cc(c34)C[C@@H]2N(C)C1 do in these assays?
IMPase cell inh: inactive; IMPase Li inh: inactive; HPGD block: inconclusive; ALDH1A1 block: inactive; ALOX12 inhib: inactive

What do the screens show for `CN(C)CCC=C1c2ccccc2CCc2ccccc21`?
IMPase cell inh: inactive; IMPase Li inh: inactive; HPGD block: inactive; PNC assembly inh: inactive; ALDH1A1 block: 17.8µM!; ALOX12 inhib: inactive

What do the screens show for `CN(C)CC/C=C1\c2ccccc2Sc2ccc(Cl)cc21`?
IMPase cell inh: inactive; IMPase Li inh: inactive; HPGD block: inactive; PNC assembly inh: inactive; ALDH1A1 block: inactive[13.5 µM]; ALOX12 inhib: inactive[11.4 µM]

Results for O=C(Cl)/C=C/C(=O)Cl ?
IMPase Li inh: inactive; HPGD block: inactive; ALDH1A1 block: inactive; ALOX12 inhib: inactive

How did CCN1CCC[C@@H](OC(=O)C(c2ccccc2)c2ccccc2)C1 do in these assays?
IMPase cell inh: inactive; IMPase Li inh: inactive; HPGD block: inactive; ALDH1A1 block: inactive; ALOX12 inhib: inactive

How did COC(=O)C1C2c3ccccc3OC1(C)N=c1s/c(=C/c3cnn(C)c3)c(=O)n12 (centres undefined) do in these assays?
IMPase cell inh: inactive; IMPase Li inh: inactive; HPGD block: inactive; PNC assembly inh: inactive; ALDH1A1 block: inactive; ALOX12 inhib: inactive

What do the screens show for `Cc1[nH]ccc2c1[nH]c1cc(=O)ccc12`?
IMPase cell inh: inactive; IMPase Li inh: inactive; HPGD block: inconclusive; ALDH1A1 block: inconclusive; ALOX12 inhib: inactive

Results for Cc1nc2c(=O)n(C)c(=O)nc-2n(C)n1 ?
IMPase cell inh: inactive; IMPase Li inh: inactive; HPGD block: inactive; PNC assembly inh: -92.8; ALDH1A1 block: inactive; ALOX12 inhib: inactive

How did C[C@@H]1O[C@@H](O[C@H]2C[C@@H](O)[C@]3(CO)[C@@H]4[C@@H](O)C[C@]5(C)[C@H]([C@@H]6COC(=O)C6)CC[C@@]5(O)[C@H]4CC[C@@]3(O)C2)[C@H](O)[C@H](O)[C@@H]1O do in these assays?
IMPase cell inh: inactive; ALOX12 inhib: inactive

How did Cc1cccc(-n2c(O)c(C=Nc3ccc(S(N)(=O)=O)cc3)c(=O)[nH]c2=O)c1 do in these assays?
IMPase Li inh: inactive; ALDH1A1 block: inactive

How did O=C1NC(=O)N(c2ccc3c(c2)OCO3)C(=O)/C1=C/c1ccc(N2CCCC2)o1 do in these assays?
IMPase Li inh: inactive; HPGD block: inactive; PNC assembly inh: inactive; ALDH1A1 block: inactive; ALOX12 inhib: inactive

How did CCOC(=O)c1ccc(NC(=O)c2c(O)[nH]c(=O)[nH]c2=O)cc1 do in these assays?
IMPase cell inh: inactive; IMPase Li inh: inconclusive; HPGD block: 14.1µM; PNC assembly inh: inconclusive; ALDH1A1 block: inconclusive; ALOX12 inhib: inactive

What do the screens show for `Cc1c([C@@H](C)[C@H]2NC[C@H](C)C[C@@H]2O)ccc2c1C[C@@H]1[C@H]2CC=C2C[C@@H](O)CC[C@@]21C`?
ALOX12 inhib: inactive[11.4 µM]

Results for O=C(c1c[nH]c(C(=O)C(Cl)(Cl)Cl)c1)c1ccccc1Cl ?
IMPase cell inh: inactive; IMPase Li inh: inactive; HPGD block: 14.1µM; PNC assembly inh: inactive; ALDH1A1 block: inconclusive; ALOX12 inhib: inactive

How did Cl/C=C\Cl do in these assays?
IMPase Li inh: inactive; HPGD block: inactive; ALDH1A1 block: inactive; ALOX12 inhib: inactive

Results for Cc1ccccc1-n1c(O)c(/C=N/Nc2nc3c(c(=O)n(C)c(=O)n3C)n2C)c(=O)[nH]c1=S ?
IMPase Li inh: inactive; HPGD block: inactive; PNC assembly inh: inactive; ALDH1A1 block: 12.6µM; ALOX12 inhib: inactive

Results for COc1ccc(/C=C/C2=CCN(C)CC2)cc1 ?
IMPase Li inh: inactive; ALDH1A1 block: 25.1µM

Results for Cc1cccc(-n2c(O)c(/C=N/Nc3nc4c(c(=O)n(C)c(=O)n4C)n3C)c(=O)[nH]c2=S)c1 ?
IMPase cell inh: inconclusive; IMPase Li inh: inactive; HPGD block: inactive; PNC assembly inh: inactive; ALDH1A1 block: 10µM; ALOX12 inhib: inactive

What do the screens show for `Cc1ccc(N2C(=O)/C(=C/c3ccc(CN(CCC#N)S(C)(=O)=O)o3)C(=O)NC2=S)cc1C`?
IMPase cell inh: inconclusive; IMPase Li inh: inactive; HPGD block: 14.1µM; PNC assembly inh: inactive; ALDH1A1 block: 20µM; ALOX12 inhib: inactive

How did COc1ccc(/C=C/C(=O)c2c(O)n(CCC3=CCCCC3)c(=O)[nH]c2=O)cc1 do in these assays?
IMPase cell inh: inactive; IMPase Li inh: inactive; HPGD block: inactive; PNC assembly inh: inactive; ALDH1A1 block: inconclusive; ALOX12 inhib: inactive

Results for O=C1NC(=O)N(Cc2ccc(F)cc2)C(=O)/C1=C/c1cccs1 ?
IMPase Li inh: inactive; ALDH1A1 block: 28.2µM
